The source made the active and inactive calls. Unless noted, calls come from the whole dose curve; as a rule, active = well fitted curve in the direction sought with a large enough effect in the repeat runs; inconclusive = weak or mixed curves; inactive = no such curve, though single readings can be large; an effect the other way counts as inactive or inconclusive.
Tests used:
[1] = qHTS assay to identify small molecule antagonists of the estrogen receptor alpha (ER-alpha) signaling pathway - cell viability counter screen (AID 743074; calls by dose curve; note: nearly all actives have a fitted effect of over 45% in size)
[2] = qHTS assay to identify small molecule antagonists of the estrogen receptor alpha (ER-alpha) signaling pathway using the BG1 cell line - cell viability counter screen (AID 743081);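 note: compound given together with 17beta-estradiol as the ER stimulus; nearly all actives have a fitted effect of over 45% in size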; note: potency is the fitted concentration of half-maximal effect; for activity change, negative = cytotoxicity: series mostly up to about 70 µM
Aromatase (Homo sapiens) = Aromatase (Homo sapiens) (UniProt P11511); experiment: qHTS assay to identify aromatase inhibitors (AID 743083); note: nearly all actives have a fitted effect of over 55% in size; note: potency is the fitted concentration of half-maximal effect; for activity, negative = inhibition: series mostly up to about 70 µM
Chain of Aromatase (Homo sapiens) (P11511 whole entry, looked up): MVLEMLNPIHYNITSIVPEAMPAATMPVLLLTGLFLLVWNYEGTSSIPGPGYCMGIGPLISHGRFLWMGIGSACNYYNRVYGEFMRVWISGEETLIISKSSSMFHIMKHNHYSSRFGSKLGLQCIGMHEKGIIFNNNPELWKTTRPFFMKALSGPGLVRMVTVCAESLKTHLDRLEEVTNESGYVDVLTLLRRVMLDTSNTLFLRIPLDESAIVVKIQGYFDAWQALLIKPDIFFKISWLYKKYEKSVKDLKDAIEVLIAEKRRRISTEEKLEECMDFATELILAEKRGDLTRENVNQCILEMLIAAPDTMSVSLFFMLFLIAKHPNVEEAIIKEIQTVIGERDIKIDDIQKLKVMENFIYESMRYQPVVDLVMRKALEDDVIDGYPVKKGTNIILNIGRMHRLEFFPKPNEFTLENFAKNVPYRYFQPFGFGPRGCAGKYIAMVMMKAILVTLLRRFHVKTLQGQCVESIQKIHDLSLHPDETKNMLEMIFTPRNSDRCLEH

[3] = qHTS assay to identify aromatase inhibitors - cell viability counter screen (AID 743084);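 note: cells stimulated with testosterone during compound exposure; nearly all actives have a fitted effect of over 55% in size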; note: potency is the fitted concentration of half-maximal effect
[4] = target: Estrogen receptor (Homo sapiens) (UniProt P03372); experiment: qHTS assay to identify small molecule antagonists of the estrogen receptor alpha (ER-alpha) signaling pathway (AID 743069; active = well fitted curve in the direction sought with a large enough effect in the signal ratio in the repeat runs, not every such curve was filed as active; inconclusive = weak or mixed curves, or effect the other way; inactive = no such curve, though single readings can be large or run the other way; the % refers to the signal ratio; note: potency is the fitted concentration of half-maximal effect)
Chain of Estrogen receptor (Homo sapiens) (P03372 whole entry, looked up): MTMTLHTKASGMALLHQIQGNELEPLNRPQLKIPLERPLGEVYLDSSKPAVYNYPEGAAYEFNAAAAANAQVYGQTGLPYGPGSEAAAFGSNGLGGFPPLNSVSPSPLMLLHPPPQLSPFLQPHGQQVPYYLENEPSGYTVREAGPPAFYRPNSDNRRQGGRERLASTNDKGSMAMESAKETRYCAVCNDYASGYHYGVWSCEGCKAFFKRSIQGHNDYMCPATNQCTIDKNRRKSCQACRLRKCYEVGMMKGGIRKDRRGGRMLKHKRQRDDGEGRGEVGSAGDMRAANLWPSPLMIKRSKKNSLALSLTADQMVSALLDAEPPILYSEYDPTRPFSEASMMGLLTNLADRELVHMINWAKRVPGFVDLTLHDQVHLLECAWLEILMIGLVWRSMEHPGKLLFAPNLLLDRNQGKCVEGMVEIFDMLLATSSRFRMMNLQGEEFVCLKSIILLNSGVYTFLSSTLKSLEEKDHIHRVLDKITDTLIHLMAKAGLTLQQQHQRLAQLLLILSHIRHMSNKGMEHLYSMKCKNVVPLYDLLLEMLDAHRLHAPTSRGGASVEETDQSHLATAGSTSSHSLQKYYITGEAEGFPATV
Outline: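 In this cell-based reporter format, GripTite HEK293 cells harbouring ER-alpha-UAS-bla were grown overnight with 2% charcoal-stripped FBS, dosed with DMSO-dissolved compounds, then challenged with 17beta-estradiol. After 18 hr at 37C, beta-lactamase activity was detected by FRET fluorescence.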

[5] = target: Estrogen receptor (Homo sapiens) (UniProt P03372); experiment: qHTS assay to identify small molecule agonists of the estrogen receptor alpha (ER-alpha) signaling pathway (AID 743075; calls by dose curve)
[6] = target: Estrogen receptor (Homo sapiens) (UniProt P03372); experiment: qHTS assay to identify small molecule agonists of the estrogen receptor alpha (ER-alpha) signaling pathway using the BG1 cell line (AID 743079); note: nearly all actives have a fitted effect of over 20% in size
[7] = qHTS assay to identify small molecule antagonists of the estrogen receptor alpha (ER-alpha) signaling pathway using the BG1 cell line (AID 743080; calls by dose curve;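 note: BG1 cells stimulated with 17beta-estradiol alongside compound; series mostly up to about 70 µM; nearly all actives have a fitted effect of over 25% in size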)
Outline: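 BG1-Luc-4E2 cells (endogenous full-length ER-alpha, 4xERE luciferase) hormone-starved 5 days in charcoal-stripped FBS, plated 4,000/well for 24 h, then compound plus 17beta-estradiol for 21.5 h at 37 C; ONE-Glo luminescence read.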

[8] = test system: thyroid hormone receptor (rat, GH3 cells); experiment: qHTS assay to identify small molecule agonists of the thyroid receptor (TR) signaling pathway (AID 743066; calls by dose curve)
% is set by controls: 0 for no effect and ±100 for the full control effect.

COC(=O)c1ccc(I)cc1S(=O)(=O)NC(=O)Nc1nc(C)nc(OC)n1
inactive: Potency [1] | Potency [2] | Potency (Aromatase (Homo sapiens)) | Potency [3]

CN1C[C@H]2c3ccccc3Oc3ccc(Cl)cc3[C@@H]2C1
inactive: Potency [4] | Potency [1] | Potency [5] | Potency [6] | Potency [7] | Potency [2]

COC(=O)C1=C(C)NC(COC(N)=O)=C(C(=O)OC(C)C)C1c1cccc(Cl)c1Cl (stereo unspecified)
inactive: Potency [1] | Potency [6] | Potency [7]
active: Potency (Aromatase (Homo sapiens)) 29.8 µM

Cc1cccc(Nc2ccccc2)c1
inactive: Potency [8] | Potency [1] | Potency [2] | Potency [3]

COc1cc(C(=O)OCCCN2CCCN(CCCOC(=O)c3cc(OC)c(OC)c(OC)c3)CC2)cc(OC)c1OC
inactive: Potency [4] | Potency [5] | Potency (Aromatase (Homo sapiens))
active: Potency [2] 9.44 µM | Potency [3] 8.41 µM

COc1cc(Cl)c(OC)cc1N
inactive: Potency [2] | Potency (Aromatase (Homo sapiens)) | Potency [3]

CN(C)c1ccc(/C=C/c2ccc([N+](=O)[O-])cc2)cc1
inactive: activity, negative = cytotoxicity [1] -15.2% [at 6.72 µM] | activity change, negative = cytotoxicity [2] 18.2% [at 8.47 µM] | activity, negative = inhibition (Aromatase (Homo sapiens)) 68.2% [at 8.47 µM]

Clc1ccc2c(c1)CCc1cccnc1C2=C1CCNCC1
inactive: Potency [4] | Potency [5] | Potency [2]

CCN(CC)CCOC(=O)C(c1ccccc1)C1CCCCC1 (stereo unspecified)
inactive: Potency [4] | Potency [1] | Potency [5] | Potency [6] | Potency [7] | Potency [2] | Potency (Aromatase (Homo sapiens)) | Potency [3]

C#C[C@]1(O)CC[C@H]2[C@@H]3CCc4cc(OC5CCCC5)ccc4[C@H]3CC[C@@]21C
inactive: Potency [1] | Potency [2] | Potency (Aromatase (Homo sapiens)) | Potency [3]

OC(CN1CCC(Cc2ccc(F)cc2)CC1)c1ccc(Cl)cc1 (stereo unspecified)
inactive: Potency [8] | Potency [1] | Potency [2] | Potency (Aromatase (Homo sapiens)) | Potency [3]

O=C(O)C1(C(=O)Nc2ccc(Cl)cc2Cl)CC1
inactive: Potency [8] | Potency [5] | Potency [6] | Potency [2] | Potency (Aromatase (Homo sapiens)) | Potency [3]

Cc1cccc(C)c1OCC(=O)N[C@@H](Cc1ccccc1)[C@@H](O)C[C@H](Cc1ccccc1)NC(=O)[C@H](C(C)C)N1CCCNC1=O
active: Potency [4] 21.3 µM [inconclusive]
inactive: Potency [5] | Potency [6] | Potency [7]

CCN(CC)c1ccc2c(-c3ccccc3C(=O)O)c3ccc(=[N+](CC)CC)cc-3oc2c1
active: Potency [2] 9.69 µM | Potency [3] 8.63 µM
inactive: Potency [1] | Potency [5] | Potency [7]

O=C(c1ccc(F)cc1)C1CCN(CCn2c(=S)[nH]c3ccccc3c2=O)CC1
inactive: Potency [8] | Potency [1] | Potency [2] | Potency (Aromatase (Homo sapiens)) | Potency [3]

COc1cc2c(cc1OC)C(C(C(=O)N(CCc1ccc(OC)c(OC)c1OC)CCc1ccc(OC)c(OC)c1OC)c1ccccc1)=NCC2 (stereo unspecified)
inactive: Potency [8] | Potency [1] | Potency (Aromatase (Homo sapiens))

CCCCC1=NC2(CCCC2)C(=O)N1Cc1ccc(-c2ccccc2-c2nn[nH]n2)cc1
inactive: Potency [4] | Potency [1] | Potency [5] | Potency [6] | Potency [7] | Potency [2] | Potency (Aromatase (Homo sapiens))

C[Si](C)(CCCN)O[Si](C)(C)CCCN
inactive: Potency [4] | Potency [1] | Potency [5] | Potency [6] | Potency [7] | Potency (Aromatase (Homo sapiens)) | Potency [3]

CCCCC(=O)OCC(=O)[C@H]1[C@H](C)C[C@H]2[C@@H]3C[C@H](F)C4=CC(=O)C=C[C@]4(C)[C@@]3(F)[C@@H](O)C[C@@]21C
inactive: Potency [8] | Potency [5] | Potency [6] | Potency [2] | Potency (Aromatase (Homo sapiens)) | Potency [3]

COc1cccc(N(C)C(=S)Oc2ccc3c(c2)CCCC3)n1
inactive: Potency [8] | Potency [5] | Potency [2] | Potency (Aromatase (Homo sapiens)) | Potency [3]

C[N+]1(CC2COC(c3ccccc3)(C3CCCCC3)O2)CCCCC1 (stereo unspecified)
inactive: Potency [4] | Potency [1] | Potency [5] | Potency [6] | Potency [7] | Potency [2] | Potency (Aromatase (Homo sapiens)) | Potency [3]

CC(=O)[O][Al]
inactive: Potency [8] | Potency [1] | Potency [2] | Potency (Aromatase (Homo sapiens)) | Potency [3]

CC1=CC=C(C(C)C)CC1
inactive: Potency [4] | Potency [1] | Potency [5] | Potency [6] | Potency [7] | Potency [2] | Potency (Aromatase (Homo sapiens)) | Potency [3]

CC(C)CC(=O)C1C(=O)c2ccccc2C1=O
inactive: Potency [1] | Potency [5] | Potency [6] | Potency [7] | Potency [2] | Potency (Aromatase (Homo sapiens)) | Potency [3]

O=P(O)(OCc1ccccc1)OCc1ccccc1
inactive: Potency [4] | Potency [1] | Potency [5] | Potency [6] | Potency [7] | Potency [2] | Potency (Aromatase (Homo sapiens)) | Potency [3]

C#Cc1cccc(Nc2ncnc3cc(OCCOC)c(OCCOC)cc23)c1
active: Potency (Aromatase (Homo sapiens)) 18.8 µM
inactive: Potency [8] | Potency [5] | Potency [6] | Potency [7] | Potency [3]

c1ccc(C(O[C@H]2CCCN(CCc3ccc4c(c3)OCO4)C2)c2ccccc2)cc1
inactive: Potency [4] | Potency [1] | Potency [5] | Potency [6] | Potency [7] | Potency [2] | Potency [3]

O=C(O)CC(=O)C(=O)O
inactive: Potency [1] | Potency [2] | Potency (Aromatase (Homo sapiens)) | Potency [3]

OC(C#CCN1CCCC1)(c1ccccc1)c1ccccc1
inactive: Potency [8] | Potency [1] | Potency (Aromatase (Homo sapiens)) | Potency [3]

CC[N+]1(CC)CCC(=C(c2ccccc2)c2ccccc2)C1C (stereo unspecified)
inactive: Potency (Aromatase (Homo sapiens)) | Potency [3]

CC(C)OC(=O)C(C)N(C(=O)c1ccccc1)c1ccc(F)c(Cl)c1 (stereo unspecified)
inactive: Potency [8] | Potency [1] | Potency [2] | Potency (Aromatase (Homo sapiens)) | Potency [3]

Reference: PubChem BioAssay (Tox21)
